The panel holds about 83,000 compounds, 20% with a hit somewhere; the sample as a whole holds those more often.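 Method: cells in 96-well plates; compound added at one concentration; 48 h incubation; percent growth measured; values under 10 scored active.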 Active and inactive are the calls of the source.
How the values were obtained:
Assay in all cases: NCI-60 one-dose screen, 48 h (100 = growth as untreated, 0 = no growth, -100 = all killed)
Details in all cases: 10 µM
[1] = test system: HCT-15 colon
[2] = test system: HT29 colon
[3] = test system: SNB-75 CNS
[4] = test system: SNB-19 CNS
[5] = test system: U251 CNS
[6] = test system: PC-3 prostate
[7] = test system: SK-MEL-5 melanoma
[8] = test system: UACC-62 melanoma
[9] = test system: LOX IMVI melanoma
[10] = test system: SK-MEL-28 melanoma
[11] = test system: SK-MEL-2 melanoma
[12] = test system: EKVX NSCLC
[13] = test system: UO-31 renal
[14] = test system: TK-10 renal
[15] = test system: ACHN renal
[16] = test system: CAKI-1 renal
[17] = test system: A498 renal
[18] = test system: CCRF-CEM leukemia
[19] = test system: MOLT-4 leukemia
[20] = test system: SN12C renal

Measured: growth

CCN(CC)c1ccc(/C=C/C2=[N+](C)c3ccccc3C2(C)C)c(C)c1
inactive: [1] 10.5% | [4] 20.6% | [12] 10.6% | [16] 15.5%
active: [2] 2.67% | [3] 7.22% | [5] 7.12% | [6] 7.18% | [7] -97.5% | [8] -21.4% | [9] 3.02% | [10] 9.14% | [11] -12.7% | [13] 8.27% | [14] 9.49% | [15] 5.97% | [17] 3.94% | [18] 4.91% | [19] -20.4%

CC1(C)CNC(=O)N1
inactive: [1] 98.8% | [2] 94.6% | [3] 94.4% | [4] 103% | [5] 97.4% | [6] 93.3% | [7] 82.6% | [8] 95.9% | [9] 107% | [10] 114% | [11] 98.8% | [12] 96% | [13] 87.7% | [14] 97.7% | [15] 110% | [16] 97.1% | [17] 95.5% | [18] 95.4% | [19] 101%

Cc1ccc(-n2c(-c3cc4c([nH]c5ccccc54)c(-c4cccc(O)c4)n3)n[nH]c2=S)cc1
active: [1] 2.88% | [2] -44% | [3] 5.15% | [4] 4.47% | [5] -3.05% | [7] -17.5% | [8] -40.3% | [9] -77% | [10] 7.56% | [11] -48.1% | [16] 7.33% | [17] -40% | [18] 7.56% | [19] 0.747%
inactive: [6] 19.4% | [12] 19.4% | [13] 30.9% | [14] 24.9% | [15] 32.6%

O=[N+]([O-])c1ccc(Br)o1
inactive: [1] 105% | [2] 95.8% | [3] 97.5% | [4] 107% | [5] 103% | [6] 98.8% | [7] 96.9% | [8] 103% | [9] 93.9% | [10] 104% | [11] 94.4% | [12] 101% | [13] 90% | [14] 96.4% | [15] 100% | [16] 98.3% | [17] 102% | [18] 114% | [19] 106%

CCCCCCCCCCN=C(c1ccc(N(C)C)cc1)c1ccc(N(C)C)cc1
inactive: [1] 12.9% | [3] 33.1% | [4] 31.8% | [5] 21.3% | [6] 30.7% | [8] 31.7% | [9] 42.1% | [10] 59.7% | [11] 23.3% | [12] 29.3% | [13] 52.8% | [14] 55.7% | [15] 43.3% | [16] 35.7% | [18] 28.1% | [19] 24.6%
active: [2] 9.42% | [7] 0.192% | [17] -9.41%

Cc1cc(C)c2nc(C)c(C)[n+]([O-])c2c1
inactive: [1] 97.6% | [2] 96.3% | [3] 84.1% | [4] 109% | [5] 90.6% | [6] 72.8% | [7] 104% | [8] 105% | [9] 95.4% | [10] 106% | [11] 106% | [12] 99.1% | [13] 88.3% | [14] 99.3% | [15] 109% | [16] 96.9% | [17] 146% | [18] 66% | [19] 83.1%

Cc1ccc2c(c1)-c1cc(C)nn1-c1ccc(C#N)cc1O2
inactive: [1] 38.7% | [2] 20% | [3] 48.8% | [4] 68.6% | [5] 46.9% | [6] 66.2% | [7] 75.9% | [8] 52.4% | [9] 49.4% | [10] 70.3% | [11] 44.7% | [12] 65.7% | [13] 47.4% | [14] 84.1% | [15] 91.5% | [16] 71.9% | [17] 47.2% | [19] 49.6%

CN(C)c1ccc2c(c1)OC(N)=C(C#N)C2c1ccc2c(c1)CCO2 (stereo unspecified)
inactive: [1] 18% | [3] 40.8% | [4] 31.4% | [5] 21.7% | [6] 24.1% | [7] 10.3% | [8] 34.8% | [9] 29% | [10] 57.6% | [11] 32.1% | [12] 35.9% | [13] 38.2% | [14] 79.1% | [15] 37.4% | [16] 37% | [18] 28.7% | [19] 34.5%
active: [2] 9% | [17] -9.63%

CCOC(=O)[C@@H](Cc1ccccc1)NC(=O)c1[nH]c2ccc(Cl)cc2c(=O)c1C
inactive: [1] 40.7% | [2] 91.7% | [3] 95.9% | [4] 94.3% | [5] 71.7% | [6] 80.7% | [7] 81.6% | [8] 86.6% | [9] 95.8% | [10] 104% | [11] 89% | [12] 97.4% | [13] 84.7% | [14] 91.3% | [15] 95.6% | [16] 86.6% | [17] 143% | [18] 74.4% | [19] 93.3%

N#Cc1c2c([nH]c(=O)c1C(N)=O)CCCCC2
inactive: [1] 105% | [2] 105% | [3] 104% | [4] 99% | [5] 98.3% | [6] 103% | [7] 95.8% | [8] 88.3% | [9] 101% | [10] 106% | [11] 98.7% | [12] 104% | [13] 85.2% | [14] 95.4% | [15] 104% | [16] 99.3% | [17] 89.8% | [18] 95% | [19] 117%

CCOc1ccc(-n2cc(-c3ccc(N(C)C)cc3)[n+]3c2CCCCC3)cc1
active: [2] 9.2% | [5] 8.21% | [6] 4.48% | [7] -92.4% | [11] -7.29% | [14] 8.78% | [17] -10.2%
inactive: [1] 75.8% | [3] 18.4% | [4] 20.3% | [8] 20.4% | [9] 12.7% | [10] 51.2% | [12] 14.1% | [13] 66.1% | [15] 22.2% | [16] 60.9% | [18] 28.3% | [19] 13.4%

CC(C)c1[nH]nc2c(NCc3ccc(-c4ccccn4)cc3)nc(SCCN(C)C)nc12
active: [1] 6.46% | [2] -15.7% | [3] -55.9% | [5] 7.48% | [6] 2.89% | [7] 1.36% | [8] -37.2% | [9] -7.56% | [10] 5.17% | [11] -65.6% | [12] -5.89% | [14] 6.52% | [15] 7.84% | [17] -66.3% | [18] 1.67% | [19] -8.11%
inactive: [4] 13.7% | [13] 16.7% | [16] 18.9%

O=C1CC(c2cccc(-c3cccnc3)c2)=Nc2ccc(Br)cc2N1
active: [7] 8.01% | [14] -9.34% | [17] -4.26%
inactive: [1] 61.9% | [2] 56.6% | [3] 11.6% | [4] 62.9% | [5] 27.2% | [6] 30.8% | [8] 47.3% | [9] 55.8% | [10] 67.5% | [11] 49.5% | [12] 36.9% | [13] 41.9% | [15] 27.5% | [16] 49.9% | [18] 50.8% | [19] 27.1%

Nc1nsc(C(=O)c2ccc(O)cc2)n1
inactive: [1] 102% | [2] 106% | [3] 101% | [4] 103% | [5] 93.5% | [6] 76.1% | [7] 97.9% | [8] 89% | [9] 89.3% | [10] 100% | [11] 102% | [12] 97.9% | [13] 79.5% | [14] 108% | [15] 91.1% | [16] 92% | [17] 115% | [19] 110%

O=C(CSc1nnc(-c2ccc(Cl)cc2)o1)c1ccccc1
inactive: [1] 99% | [2] 96.1% | [3] 98.3% | [4] 101% | [5] 96% | [6] 86.9% | [7] 91.7% | [8] 92.4% | [9] 94.3% | [10] 102% | [11] 104% | [12] 102% | [13] 98.1% | [14] 97.5% | [15] 101% | [16] 99.3% | [17] 106% | [18] 94.3% | [19] 104%

COc1cccc(C2(C)Nc3ccccc3-c3nc4ccccc4n32)c1 (stereo unspecified)
inactive: [1] 105% | [2] 113% | [3] 103% | [4] 105% | [5] 101% | [6] 109% | [7] 101% | [8] 102% | [9] 101% | [10] 107% | [11] 105% | [20] 100% | [13] 94.2% | [14] 106% | [15] 102% | [16] 99.8% | [17] 95.6% | [18] 99.1% | [19] 84.5%

NS(=O)(=O)c1ccc(N2N=C(c3ccc(-c4ccccc4)cc3)CC2c2ccc(Cl)cc2)cc1 (stereo unspecified)
inactive: [1] 60.9% | [2] 64.4% | [3] 99.8% | [4] 86.5% | [5] 75.7% | [6] 43.2% | [7] 86.8% | [8] 51.1% | [9] 87.2% | [10] 96.8% | [11] 95.5% | [20] 67.4% | [13] 72.1% | [14] 112% | [15] 80.4% | [16] 78.7% | [17] 87.4% | [18] 74.4% | [19] 70.6%
